# PP5 primary – PP5 phosphatase inhibitors, primary screen, biochemical, fluorescence | purified PP5c, OMFP substrate fluorescence | inhibition, % at 6.7 µM | 320,000 tested, 0.18% active | Serine/threonine-protein phosphatase 5 (Homo sapiens), P53041;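 active = inhibition above the campaign's mean inhibition across all tested compounds plus 3 SD, cut at about 9.5% in these data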;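 note: 0% = DMSO only and 100% = 100 µM cantharidin control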
# PG9 Ab binder – binders of HIV-1 gp120 antibody PG9, primary screen, biochemical, TR-FRET. inhibition, % at 6.7 µM. HIV-1 gp120 / PG9 antibody interaction. TR-FRET gp120-PG9 antibody binding. AID 624416, 2012. 360,000 tested, 0.43% active; in the data active = inhibition above about 8.5%
# Rev-erbA mod – modulators of Rev-erb alpha DNA binding, primary screen, biochemical, FITC-DNA, fluorescence polarization, uHTS. Nuclear receptor subfamily 1 group D member 1 (Homo sapiens), P20393. activity, % at 10 µM. 370,000 tested, 0.79% active. Rev-erbα–FITC-DNA binding, 90 min;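 active = activity above about 14%, limit read from the data; passing the limit was not always enough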;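 note: 0% = DMSO wells with 35 nM protein and 100% = DMSO wells with 750 nM protein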
# JMJD2C inh – inhibitors of GASC-1 histone demethylase, primary screen, biochemical, fluorescence, DELFIA europium. Lysine-specific demethylase 4C (Homo sapiens), Q9H3R0. GST-JMJD2C(1-420) H3K9me3 demethylation. inhibition, % at 2.35 µM. 330,000 tested, 0.069% active. AID 2099, 2009;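 active = more than half of a compound's replicate wells show inhibition beyond 50%, single wells judged on their own value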;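 note: signal counts dimethyl H3K9 product captured on neutravidin plate; 0% = median of DMSO wells and 100% = 0.3 times that DMSO median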
# Target sequence (Q9H3R0 1-420 limits assumed): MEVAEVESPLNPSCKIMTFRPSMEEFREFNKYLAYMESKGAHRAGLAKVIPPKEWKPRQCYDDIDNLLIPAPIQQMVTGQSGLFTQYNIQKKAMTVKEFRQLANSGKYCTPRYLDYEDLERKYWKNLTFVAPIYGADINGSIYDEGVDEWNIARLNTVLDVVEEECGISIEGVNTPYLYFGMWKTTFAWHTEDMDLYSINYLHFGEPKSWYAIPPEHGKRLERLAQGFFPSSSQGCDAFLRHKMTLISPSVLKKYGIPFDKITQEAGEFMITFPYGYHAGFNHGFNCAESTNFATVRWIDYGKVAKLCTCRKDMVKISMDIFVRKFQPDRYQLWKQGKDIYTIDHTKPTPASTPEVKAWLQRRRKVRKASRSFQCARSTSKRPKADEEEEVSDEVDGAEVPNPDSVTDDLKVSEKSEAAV
# PP1 inh – PP1-alpha phosphatase inhibitors, primary screen, counter-screen for PP5 inhibitor project, biochemical, fluorescence, OMFP substrate, single point. Serine/threonine-protein phosphatase PP1-alpha catalytic subunit (Homo sapiens), P62136. purified PP1alpha. inhibition, % at 6.7 µM. 320,000 tested, 0.9% active;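 active = inhibition above the mean inhibition of all tested compounds plus 3 SD, computed separately for each screening campaign, cut at about 15% in these data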
# proKLK7 act – proKLK7 zymogen activators, primary screen, biochemical, fluorescence intensity. purified proKLK7, EDANS-DABCYL substrate fluorescence; 100% is mature enzyme control, 0% vehicle. activation, % at 7 µM. 370,000 tested, 0.9% active. AID 652039, 2013;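 active = activation above the mean of all tested compounds plus 3 SD, computed per campaign excluding outliers beyond control limits, cut at about 13% in these data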
# proKLK7 act conf – proKLK7 zymogen activators, confirmation, biochemical, fluorescence intensity, triplicate. shares compounds with proKLK7 act. purified proKLK7, EDANS-DABCYL substrate fluorescence; scaled: vehicle 0, mature enzyme 100. activation, % at 7 µM. 3,200 tested, 68% active. AID 686949, 2013;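 active = activation, as change over the incubation, above the mean of all tested compounds plus 3 SD, cut at about 13% in these data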
# EDANS interfere – EDANS-DABCYL substrate optical interference, artefact control for kallikrein-7 zymogen activator project, biochemical, fluorescence intensity, high throughput. 3,200 tested, 80% active. no enzyme, 4 h; solvent 0%, active enzyme control 100%. activation, % at 7 µM. shares compounds with proKLK7 act;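 active = activation above the all-compound mean plus 3 SD, ignoring values outside control-based bounds, cut at about 4.8% in these data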;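 note: value is the 4 h activation minus the activation read at time zero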
# K7 EDANS ctr – EDANS fluorescence interference in dose response, no enzyme | shares compounds with proKLK7 act | EDANS-DABCYL peptide fluorescence interference | EC50, µM | 250 tested, 20% active;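 active = compounds that raise the fluorescence signal in this interference counterscreen, with EC50 at or below 10 µM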;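 note: intact quenched peptide substrate alone read at 355 nm excitation and 520 nm emission; signal is fluorescence gain from T0 to T4 after four hours at room temperature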
# An asterisk follows results filed as active; · = no result shown. Sampled rows, rich in hits. Any-hit rate of the full collection: about 2.8%.
SMILES,PP5 primary,PG9 Ab binder,Rev-erbA mod,JMJD2C inh,PP1 inh,proKLK7 act,proKLK7 act conf,EDANS interfere,others
C[C@H]1Cn2cnc(C(=O)N(C)Cc3ccccc3)c2C(=O)N1,·,-1,0,·,·,0,·,·,
Clc1ccc2nc(-c3ccc4c(c3)OCO4)cn2c1,-1,2,-1,0,1,14*,7,7.8*,
COC(=O)C1=CO[C@@H](C)[C@H]2CN3CCc4c([nH]c5ccccc45)[C@@H]3C[C@H]12,-1,-5,1,·,1,2,·,·,
COc1ccc(OC)c(/C=N/NC(=O)CC(=O)NC2CCCCC2)c1,-1,0,0,-5,-3,29*,4,23*,
CCCC/C=C1/[C@H](c2ccccc2)N(C)C2=N[C@H](c3ccccc3)CC(=O)N21,·,·,-7,·,·,·,·,·,
Cc1c(CC(=O)NCC(=O)N[C@H](Cc2ccccc2)C(=O)O)c(=O)oc2cc(O)ccc12,-1,2,-7,5,0,72*,64*,73*,
CC(=O)Oc1cc2oc(=O)cc(C)c2cc1Cl,0,0,-1,18,-3,82*,368*,377*,
O=c1cn[nH]c2ccccc12,0,-2,-3,3,1,-1,·,·,
Cc1ccccc1C=Nc1ccccc1C(N)=O,1,1,-2,-10,-1,18*,28*,29*,
NC(=O)c1c(N)[nH]c(C(=O)c2ccccc2)c1-c1ccccc1Cl,·,3,3,·,·,0,·,·,
CCSc1nsc(NC(=O)Nc2cccc(F)c2)n1,-1,-2,-7,2,14,0,·,·,
C=CCNC(=O)/C(C#N)=C/c1c(N2CCN(c3cccc(Cl)c3)CC2)nc2c(C)cccn2c1=O,-2,1,-1,6,3,14*,-3,33*,
Cc1nn2c3ccccc3n(CCN3CCCCC3)c2nc1=O,0,4,-3,7,-3,55*,8,12*,
Clc1ccc(-c2nnc(SCc3cccc4ccccc34)n2Cc2ccco2)cc1,·,·,1,·,·,1,·,·,
CN(C(=O)COC(=O)c1cc(-c2ccccc2Cl)nc2ccccc12)C1CCS(=O)(=O)C1 (centres undefined),-3,0,-3,-18,-2,-1,·,·,
COc1ccc(NC(=O)N(C)[C@H]2C[C@H]3c4[nH]c5ccccc5c4CCN3C(=O)[C@H]2CO)cc1,·,-1,-8,·,·,24*,3,3,
COc1ccc(S[C@]2(C(=O)N3CCOCC3)CC(=O)N[C@@H]2c2ccc(OC)cc2)cc1,·,·,4,·,·,0,·,·,
O=C1CCC(=O)N1c1nc2n(n1)C(c1ccccc1)C=C(c1ccc(Br)cc1)N2 (centres undefined),4,1,10,10,2,30*,64*,47*,
O=C1c2ccccc2NC(c2cccc(O)c2)N1Cc1ccco1 (centres undefined),-1,1,2,0,-3,27*,29*,29*,
O=C(CSc1nc2nc(-c3cccs3)cc(C(F)(F)F)c2c(=O)[nH]1)Nc1c(F)c(F)c(F)c(F)c1F,3,0,-3,27,5,-1,·,·,

# From PubChem BioAssay
